Here are results for 31 molecules from PubChem BioAssay (NCATS).

Records with an inconclusive call do not appear. Unmarked numbers belong to inactive results. Activity calls are given as the source filed them. Unless noted, calls come from the whole dose curve; as a rule, active = well fitted curve in the direction sought with a large enough effect; inconclusive = small, poorly fitted or top-dose-only effect, or another doubt; inactive = no such curve, though single readings can be large; an effect the other way counts as inactive or inconclusive.

Assay [1] in a line: qHTS for Inhibitors of Plasmodium falciparum (GB4) proliferation (AID 504315). Note: nearly all actives have a fitted effect of over 50% in size. Note: potency is the fitted concentration of half-maximal effect. The method, boiled down:
(§1)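 Parasite growth measured as SYBR Green DNA fluorescence (ex 485, em 535 nm) after overnight lysis following 72 h culture at 37 °C, 0.3% parasitemia, 2.5% hematocrit. Values normalized against DMSO and 0.29 uM artemisinin controls, with plate-stack correction.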

The nature of assay [2]: qHTS for Inhibitors of Plasmodium falciparum (CP250) proliferation (AID 504320). The method, boiled down: as §1
The target in assay [3] is Atrial natriuretic peptide receptor 1 (Homo sapiens) (UniProt P16066). Kind of assay: Natriuretic polypeptide receptor (hNpr1) antagonism - Pilot CMLD screen (AID 1347052; calls by dose curve;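 note: HEK293 cells with hNpr1 stimulated by hNppA peptide at 0.1 nM; cGMP level read as GloSensor luciferase luminescence after agonist stimulation; series mostly up to about 9.2 µM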).
Assay [4] can be described thus: qHTS for Inhibitors of Plasmodium falciparum (7G8) proliferation (AID 504316). Note: nearly all actives have a fitted effect of over 65% in size. Note: potency is the fitted concentration of half-maximal effect. In a few lines: as §1
Assay [5] in a line: qHTS for Inhibitors of Plasmodium falciparum (HB3) proliferation (AID 504318). Note: nearly all actives have a fitted effect of over 60% in size. Note: potency is the fitted concentration of half-maximal effect. In a few lines: as §1

Chain of Atrial natriuretic peptide receptor 1 (Homo sapiens) (P16066 whole entry, looked up): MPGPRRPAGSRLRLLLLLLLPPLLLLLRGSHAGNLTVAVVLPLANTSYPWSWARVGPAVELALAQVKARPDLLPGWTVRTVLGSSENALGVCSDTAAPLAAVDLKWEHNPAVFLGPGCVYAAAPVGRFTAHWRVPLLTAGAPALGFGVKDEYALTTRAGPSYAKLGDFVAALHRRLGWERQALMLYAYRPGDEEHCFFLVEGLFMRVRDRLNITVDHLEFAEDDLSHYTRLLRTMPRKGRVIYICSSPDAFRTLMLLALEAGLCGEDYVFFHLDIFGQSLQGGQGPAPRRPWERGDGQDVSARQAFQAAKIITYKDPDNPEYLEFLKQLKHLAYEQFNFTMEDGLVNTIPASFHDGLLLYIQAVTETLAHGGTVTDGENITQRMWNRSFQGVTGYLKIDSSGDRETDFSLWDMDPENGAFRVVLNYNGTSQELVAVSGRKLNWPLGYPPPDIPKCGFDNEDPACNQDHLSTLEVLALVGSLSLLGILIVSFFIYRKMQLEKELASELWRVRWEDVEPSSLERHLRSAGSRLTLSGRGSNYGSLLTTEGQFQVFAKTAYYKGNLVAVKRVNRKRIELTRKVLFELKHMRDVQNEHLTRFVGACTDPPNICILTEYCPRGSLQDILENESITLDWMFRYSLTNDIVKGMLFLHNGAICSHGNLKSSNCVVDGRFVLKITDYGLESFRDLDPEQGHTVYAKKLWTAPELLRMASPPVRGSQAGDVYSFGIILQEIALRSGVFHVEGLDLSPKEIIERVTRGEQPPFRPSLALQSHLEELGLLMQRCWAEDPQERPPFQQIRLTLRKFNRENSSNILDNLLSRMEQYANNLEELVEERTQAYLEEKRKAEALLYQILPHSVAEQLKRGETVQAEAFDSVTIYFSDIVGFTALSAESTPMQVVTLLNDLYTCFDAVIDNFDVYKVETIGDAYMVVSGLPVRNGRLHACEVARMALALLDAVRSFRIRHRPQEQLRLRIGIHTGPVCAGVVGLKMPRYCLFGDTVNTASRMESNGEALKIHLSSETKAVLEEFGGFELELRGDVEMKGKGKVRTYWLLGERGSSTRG

Regarding `COC1=C(C(=O)c2ccccc2)C(=O)[C@@]2(CC=C(C)C)CC(C#N)C[C@@]1(CC=C(C)C)C2=O` (some centres undefined), the Potency result in assay [1], in assay [2] and in assay [3] was “inactive” throughout.
Turning to `C=C(CCN1C=C(C(=O)OCC)C(c2ccccc2)NC1=O)c1ccc(Cl)cc1` (centres undefined), the Potency entry in assay [1], in assay [2] and in assay [3] was “inactive” throughout.
For the molecule `COc1ccc(O[C@H]2C=C[C@@H](c3ccccc3)O[C@H]2COC(=O)CCC(C)=NO[C@H](C)c2cn([C@@H]3COC[C@@H]3O)nn2)cc1`, the Potency result in assay [1], in assay [2] and in assay [3] was “inactive” throughout.
Consider `N#Cc1ccc2c(c1)C[C@]1(CCCCN3C(=O)c4ccccc4C3=O)Oc3c(c(=O)oc4ccccc34)[C@H]2O1`, for which the Potency in assay [4] is 1.51 µM (active). Moreover, in assay [3], the Potency result is “inactive”.
Take `COc1ccc([C@]23Cc4ccccc4[C@H](O2)c2c(cc(C)n(Cc4ccccc4)c2=O)O3)cc1`: the Potency in assay [1] was 2.13 µM (active). Also, the Potency entry in assay [2] and in assay [3] was “inactive” throughout.
Turning to `CC(C)=CCCC(C)=CC=CC1=CC2(C)CC1(C)C(C=C(C)CCC=C(C)C)CC2=O` (centres undefined), the Potency entry in assay [1], in assay [2] and in assay [3] was “inactive” throughout.
For the molecule `C=C(C)C[C@@]1(c2ccccc2)Oc2ccccc2C2=NCCN=C21`, the Potency result in assay [1], in assay [2] and in assay [3] was “inactive” in each case.
In the case of `COc1ccc(O[C@H]2C=C[C@@H](c3ccccc3)O[C@H]2CON=C(C)CCN2CCCc3nc(C)c(C)cc32)cc1`, the Potency in assay [4] was 1.51 µM (active). Moreover, the Potency result in assay [3] was “inactive”.
With `CCCCn1c(C)cc2c(c1=O)[C@H]1O[C@](CCCCN3C(=O)c4ccccc4C3=O)(Cc3ccccc31)O2`, the Potency in assay [4] is 1.69 µM (active). Moreover, the Potency entry in assay [3] is “inactive”.
Regarding `COc1ccc2c3c(c(=O)oc2c1)[C@H]1O[C@](c2ccsc2)(Cc2cc(C#N)ccc21)O3`, the Potency result in assay [1], in assay [2] and in assay [3] was “inactive” each time.
`COc1cc(CCN2C(=O)NC(c3ccccc3)C(C(C)=O)=C2C)cc(OC)c1OC` (centres undefined): the Potency entry in assay [1], in assay [2] and in assay [3] was “inactive” each time.
Consider `COc1cccc2c1[C@H](C=Cc1ccccc1)[C@@H]([C@H](O)CN=[N+]=[N-])OC2`, for which the Potency entry in assay [1], in assay [2] and in assay [3] was “inactive” in each case.
For the molecule `C[C@@H](c1ccccc1)N1C(=O)[C@@H]2[C@H]3[C@H](O)[C@H](O)CC(=NOC[C@@H](O)COCc4ccco4)[C@H]3CC[C@H]2C1=O`, the Potency entry in assay [1], in assay [2] and in assay [3] was “inactive” throughout.
Turning to `COc1ccc([C@]23Cc4cc(OC)c(OC)cc4[C@H](O2)C2=C(CCCC2=O)O3)cc1`, in assay [4], the Potency was 1.51 µM (active). Besides, in assay [3], the Potency entry was “inactive”.
Take `CCc1cc2c(nc1CC)CCN(CCC(C)=NOCC[C@@H]1C=C[C@H](OC(C)=O)[C@@H](COC(C)=O)O1)C2`: the Potency result in assay [1], in assay [2] and in assay [3] was “inactive” each time.
Regarding `CC(CCN1CCCc2nc(C)c(C)cc21)=NOC[C@@H](O)COCc1ccco1`, the Potency result in assay [1], in assay [2] and in assay [3] was “inactive” each time.
For `COC(=O)C1=C(C(=O)OC)[C@@H]2N(C)c3ccc(OC)cc3[C@@]23C[C@@H](C(=O)OC)N(C(=O)N2CCNC2=O)C3=N1`, the Potency entry in assay [1], in assay [2] and in assay [3] was “inactive” throughout.
Take `COC1=C[C@@H](C(=O)N[C@H]2CCCC[C@H]2NC(C)=O)[C@]2(C)Cc3ccccc3[C@H]2CC1=O`: the Potency result in assay [1], in assay [2] and in assay [3] was “inactive” each time.
For `CC1=CC[C@@H](COc2ccccc2)O[C@@]2(C1)C(=O)N(Cc1ccc(F)cc1)c1ccccc12`, the Potency entry in assay [1], in assay [2] and in assay [3] was “inactive” each time.
`CCOC(=O)OC[C@H]1O[C@H](c2ccc(C(C)=O)cc2)C=C[C@H]1Oc1ccc(-c2ccccc2)cc1`: in assay [4], the Potency is 1.51 µM (active). Besides, the Potency entry in assay [3] is “inactive”.
As for `CC(=O)OC[C@H]1O[C@H](CC=NO[C@H](C)c2cn([C@H](CO)Cc3ccccc3)nn2)C=C[C@@H]1OC(C)=O`, the Potency result in assay [4], in assay [5], in assay [2] and in assay [3] was “inactive” in each case.
Turning to `C[C@H]1C=CCC(=O)N[C@@H](c2ccccc2)[C@@H](C)C=CCC(=O)N[C@@H]1c1ccccc1`, the Potency was 0.426 µM (active) in assay [4] and 1.51 µM (active) in assay [5]. For the same molecule, the Potency result in assay [2] and in assay [3] was “inactive” throughout.
Regarding `COC(=O)C1=C(C)N(CCC(C)O)C(=O)N(C(C)=O)C1c1ccccc1` (centres undefined), the Potency result in assay [4], in assay [5], in assay [2] and in assay [3] was “inactive” each time.
As to `CC1=C[C@@H](COc2ccccc2)O[C@@]2(C1)C(=O)N(Cc1ccccc1)c1ccccc12`, the Potency in assay [4] is 0.757 µM (active). The Potency result in assay [5], in assay [2] and in assay [3] was “inactive” in each case.
Turning to `COC1=C[C@H](C(=O)NCc2ccccn2)[C@@]2(C)Cc3ccccc3[C@@H]2CC1=O`, the Potency result in assay [4], in assay [5], in assay [2] and in assay [3] was “inactive” throughout.
As for `CCCNC(=O)N1C2=NC(C(=O)OC)=C(C(=O)OC)[C@@H]3N(C)c4ccc(OC)cc4[C@]23C[C@H]1C(=O)OC`, the Potency in assay [4] was 1.69 µM (active); in assay [5], 2.94 µM (active). In addition, the Potency entry in assay [3] is “inactive”.
`O=C1C2=C(C(=O)c3ccccc31)[C@H]1O[C@](c3ccsc3)(Cc3ccccc31)O2`: the Potency in assay [4] and in assay [5] was 1.9 µM (active) each time. In addition, the Potency entry in assay [3] was “inactive”.
As for `COC(=O)C1=C(C)N(Cc2ccccc2)C(=NCCc2ccc(O)cc2)NC1c1ccc(Br)cc1` (centres undefined), the Potency result in assay [4], in assay [5] and in assay [3] was “inactive” throughout.
As for `COC(=O)c1c(C(=O)OC)c2c3cc(OC)c(OC)cc3cc([Si](C)(C)C)n2c1C(=O)OC`, the Potency is 1.51 µM (active) in assay [4] and 2.13 µM (active) in assay [5]. In addition, the Potency entry in assay [2] and in assay [3] was “inactive” in each case.
As to `C=C[C@H]1CCC=C2C(=O)CCC[C@H]21`, in assay [4], the Potency was 1.9 µM (active). For the same molecule, the Potency result in assay [3] is “inactive”.
Take `c1ccc(C2NCCc3c2[nH]c2ccccc32)cc1` (centres undefined): the Potency entry in assay [4], in assay [5], in assay [2] and in assay [3] was “inactive” each time.
